High-throughput results deposited in PubChem by Broad Institute.
Hits are enriched below; roughly 6.8% of the tested compounds scored in any of these assays.
Pf Dd2 inh: P. falciparum Dd2 growth inhibition; SYBR Green, 72 h; hits give low values; activity change, % at 10 µM; hit rate 2.3% among 94,000; AID 1159554; in the data active means activity change below about -80%
C diff HTS: blocks growth of Clostridium difficile; hit rate 0.25% among 86,000; growth activity, negative = inhibition, % at 16 µg/mL (by protocol); Clostridium difficile clinical isolate growth, OD600, 24 h; hits give low values; AID 1259249;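 active means mean growth activity at or below -80% and every replicate also at or below -80%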;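 further: 0% = DMSO wells and -100% = levofloxacin 16 µg/mL wells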
T cruzi growth-1: inhibitors of T. cruzi proliferation; hit rate 5.9% among 77,000; inhibition, % at 8.34 µM; T. cruzi beta-gal in NIH3T3, GalScreen luminescence, 90 h;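 active means mean inhibition above about 93%, with at least 55% of replicates each passing it, limit read from the data, passing the limit was not always enough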
T cruzi growth-2: Trypanosoma cruzi proliferation inhibition; shares compounds with T cruzi growth-1; T. cruzi beta-gal in NIH3T3, GalScreen luminescence, 90 h; inhibition, % at 8.35 µM; hit rate 72% among 5,600; AID 651739;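 active means mean replicate inhibition above about 95% and at least 55% of replicates individually reaching it, limit read from the data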
T cruzi growth-3: blocks T. cruzi growth in NIH3T3 host cells; inhibition, % at 2.09 µM; shares compounds with T cruzi growth-1; T. cruzi beta-gal in NIH3T3, GalScreen luminescence, 90 h; hit rate 21% among 5,600;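 active means mean inhibition above about 95%, with at least 55% of replicates also reaching it, limit read from the data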;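 further: plate controls were neutral control median for no effect and positive control median for full effect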
NIH3T3 tox: NIH/3T3 (mouse) viability loss | shares compounds with T cruzi growth-1 | NIH/3T3 viability, CellTiter-Glo ATP luminescence, 90 h | cytotoxicity (signal decrease), % at 8.35 µM | hit rate 14% among 5,600;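 active means mean signal decrease across replicates above about 35% based on untreated-well scatter, with enough replicates individually passing, limit read from the data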;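 further: 0% = median of neutral control wells and 100% = median of positive control wells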
3T3 cytotox 2: cytotoxicity in mouse NIH/3T3 fibroblasts; shares compounds with T cruzi growth-1; NIH/3T3 viability, CellTiter-Glo ATP luminescence, 90 h; inhibition, % at 24.9 µM; hit rate 56% among 5,600;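 active means mean loss of cell viability signal at or above a set limit, and enough replicates individually reaching it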;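 further: 0% = median of neutral control wells and 100% = median of positive control wells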
An asterisk follows results filed as active.

How did CCNC(=O)C[C@@H]1CC[C@@H]2[C@@H](COc3ccc(NC(=O)c4ccccc4)cc3C(=O)N2C)O1 do in these assays?
Pf Dd2 inh: -7; C diff HTS: 3; T cruzi growth-1: -34

What do the screens show for `CC(C)CC#Cc1ccc2c(c1)O[C@H](CN(C)S(=O)(=O)c1cccc(F)c1)[C@H](C)CN([C@@H](C)CO)S2(=O)=O`?
Pf Dd2 inh: -54; C diff HTS: 7; T cruzi growth-1: 118*; T cruzi growth-2: 88; T cruzi growth-3: 100*; NIH3T3 tox: 13; 3T3 cytotox 2: 60*

How did C[C@@H]1CN([C@H](C)CO)C(=O)Cc2cc(NC(=O)CCC(F)(F)F)ccc2O[C@H]1CN(C)C(=O)Nc1cccc2ccccc12 do in these assays?
Pf Dd2 inh: 3; C diff HTS: -7; T cruzi growth-1: 42

Results for COc1ccc2c3c(n(C)c2c1)[C@@H](CO)NCC31CCN(Cc2ccc(Cl)cc2)CC1 ?
Pf Dd2 inh: 0

How did COc1ccc(CN(C)C[C@@H]2OCCCC[C@H](C)Oc3ccc(NC(=O)C4CCCCC4)cc3C(=O)N([C@@H](C)CO)C[C@H]2C)cc1 do in these assays?
Pf Dd2 inh: -69; C diff HTS: -7; T cruzi growth-1: 80

What do the screens show for `O=C(C[C@H]1CC[C@H](NC(=O)Nc2ccc(C(F)(F)F)cc2)[C@H](CO)O1)NCc1ccccn1`?
Pf Dd2 inh: -10; C diff HTS: -2; T cruzi growth-1: 6

Results for C[C@H](CO)N1C[C@H](C)[C@@H](CN(C)S(=O)(=O)c2ccc(Cl)cc2)OCCCC[C@H](C)Oc2ccc(NC(=O)Nc3ccc4c(c3)OCO4)cc2C1=O ?
Pf Dd2 inh: -64; C diff HTS: 4; T cruzi growth-1: 106*; T cruzi growth-2: 114*; T cruzi growth-3: 104*; NIH3T3 tox: 2; 3T3 cytotox 2: -3

What do the screens show for `C[C@@H]1CCCCO[C@@H](CN(C)Cc2ccc3c(c2)OCO3)[C@@H](C)CN([C@H](C)CO)C(=O)c2cc(NC(=O)Nc3ccccc3)ccc2O1`?
Pf Dd2 inh: 18; C diff HTS: 25; T cruzi growth-1: inconclusive; T cruzi growth-2: 112*; T cruzi growth-3: 79; NIH3T3 tox: 20; 3T3 cytotox 2: 18

What do the screens show for `CCC(=O)N1CCCCN2[C@H](CO)[C@@H](c3ccc(C#Cc4cccnc4)cc3)[C@@H]2C1`?
Pf Dd2 inh: 19; C diff HTS: 9; T cruzi growth-1: 44

What do the screens show for `C[C@@H]1CCCCO[C@@H](CN(C)C(=O)Nc2ccccc2)[C@H](C)CN([C@@H](C)CO)C(=O)c2cc(NC(=O)Nc3ccccc3)ccc2O1`?
Pf Dd2 inh: 8; C diff HTS: -4; T cruzi growth-1: inconclusive; T cruzi growth-2: 89; T cruzi growth-3: 40; NIH3T3 tox: -38; 3T3 cytotox 2: -7

How did C[C@@H]1CN([C@@H](C)CO)C(=O)Cc2cc(NC(=O)Nc3ccc(C(F)(F)F)cc3)ccc2O[C@@H]1CN(C)Cc1ccc(Oc2ccccc2)cc1 do in these assays?
Pf Dd2 inh: -73; C diff HTS: 8; T cruzi growth-1: 32

What do the screens show for `C[C@@H]1CN([C@@H](C)CO)C(=O)c2cc(NC(=O)Nc3ccc4c(c3)OCO4)ccc2O[C@H]1CN(C)Cc1ccncc1`?
Pf Dd2 inh: 4; C diff HTS: 1; T cruzi growth-1: -34

Results for C[C@H]1CCCCO[C@H](CN(C)Cc2ccc(C(=O)O)cc2)[C@@H](C)CN([C@@H](C)CO)C(=O)c2cc(NC(=O)Nc3cccc4ccccc34)ccc2O1 ?
Pf Dd2 inh: 67; C diff HTS: 2; T cruzi growth-1: 19

What do the screens show for `C[C@@H]1CN([C@H](C)CO)C(=O)c2cc(NC(=O)C3CCCCC3)ccc2O[C@@H](C)CCCCO[C@H]1CN(C)C(=O)NC1CCCCC1`?
Pf Dd2 inh: -26; C diff HTS: -2; T cruzi growth-1: 114*; T cruzi growth-2: 98*; T cruzi growth-3: 90; NIH3T3 tox: -21; 3T3 cytotox 2: 37

What do the screens show for `CCCC#Cc1ccc2c(c1)O[C@H](CN(C)Cc1cccnc1)[C@@H](C)CN([C@@H](C)CO)S2(=O)=O`?
Pf Dd2 inh: -58; C diff HTS: 8; T cruzi growth-1: 128*; T cruzi growth-2: 102*; T cruzi growth-3: 104*; NIH3T3 tox: 43*; 3T3 cytotox 2: 104*

How did C[C@@H]1CN([C@@H](C)CO)C(=O)c2cc(NC(=O)Nc3ccc4c(c3)OCO4)ccc2O[C@H]1CN(C)C(=O)NC1CCCCC1 do in these assays?
Pf Dd2 inh: -5; C diff HTS: -1; T cruzi growth-1: -32

What do the screens show for `C[C@@H]1CN([C@@H](C)CO)S(=O)(=O)c2ccc(-c3ccc(C#N)cc3)cc2O[C@H]1CN(C)C(=O)Nc1cc(F)ccc1F`?
Pf Dd2 inh: -59; C diff HTS: 2; T cruzi growth-1: 99

What do the screens show for `C[C@@H]1CN([C@H](C)CO)C(=O)c2cc(NS(=O)(=O)c3ccc(Cl)cc3)ccc2O[C@@H](C)CCCCO[C@@H]1CN(C)Cc1ccc(C(F)(F)F)cc1`?
Pf Dd2 inh: -62; C diff HTS: 14; T cruzi growth-1: 90

How did C[C@H]1CN([C@@H](C)CO)S(=O)(=O)c2ccc(C#CC3CC3)cc2O[C@@H]1CN(C)C(=O)C1CCCCC1 do in these assays?
Pf Dd2 inh: -36; C diff HTS: 21; T cruzi growth-1: 111*; T cruzi growth-2: 106*; T cruzi growth-3: 92; NIH3T3 tox: 11; 3T3 cytotox 2: 45*

What do the screens show for `C[C@@H]1CN([C@@H](C)CO)C(=O)c2cc(NS(=O)(=O)c3ccc(F)cc3)ccc2O[C@@H](C)CCCCO[C@@H]1CN(C)Cc1ccccc1`?
Pf Dd2 inh: -55; C diff HTS: -7; T cruzi growth-1: 105*; T cruzi growth-2: 99*; T cruzi growth-3: 82; NIH3T3 tox: 20; 3T3 cytotox 2: 107*

Results for CC(C)NC(=O)Nc1ccc2c(c1)CC(=O)N([C@H](C)CO)C[C@@H](C)[C@H](CN(C)C(=O)Nc1ccc(C(F)(F)F)cc1)O2 ?
Pf Dd2 inh: 5; C diff HTS: -2

How did Cc1ccc(S(=O)(=O)N(C)C[C@@H]2OCCCC[C@H](C)Oc3ccc(NS(=O)(=O)c4ccc(F)cc4)cc3C(=O)N([C@@H](C)CO)C[C@@H]2C)cc1 do in these assays?
Pf Dd2 inh: -47; C diff HTS: 3; T cruzi growth-1: 113

How did C[C@H]1CN([C@@H](C)CO)C(=O)c2cccc(NC(=O)Nc3cccc4ccccc34)c2O[C@H]1CN(C)Cc1ccc(C(=O)Nc2ccccc2N)cc1 do in these assays?
Pf Dd2 inh: inconclusive; C diff HTS: 11

How did O=C(Cc1ccccc1)N1CC[C@@H]2[C@H](CO)Nc3ccc(-c4ccc(F)cc4)cc3[C@@H]21 do in these assays?
Pf Dd2 inh: 30; C diff HTS: 41; T cruzi growth-1: -1

What do the screens show for `O=S(=O)(Cc1ccccc1)N1CCCCN2[C@H](CO)[C@@H](c3ccc(-c4ccc(F)cc4)cc3)[C@@H]2C1`?
Pf Dd2 inh: 0; C diff HTS: 35; T cruzi growth-1: 109*; T cruzi growth-2: 108*; T cruzi growth-3: 52; NIH3T3 tox: 23; 3T3 cytotox 2: 102*
